PubChem BioAssay AID1981 (Southern Research Specialized Biocontainment Screening …, 2009)
Among all 2,200 compounds or so, about 480 (22%) were called active. The rule behind the calls is not given here. Not all results are given here. Entries with a potency or affinity are not part of this list.

Experiment: S. Typhimurium GFP fluorescence modified counterscreen for PhoP regulon inhibitor project dose response (AID 1981)
Conditions: 4 h; series mostly up to 150 µM

Compound	outcome
O=C(c1ccc(F)cc1)C(CN1CCOCC1)c1ccccc1 (stereo not given)	inactive
O=C(NCc1ccccn1)Nc1cccc(Cl)c1	inactive
COCCNCCOc1ccccc1-c1ccccc1	inactive
COc1cc(OC)c(NC(=O)Nc2ccc(OC)c(OC)c2)cc1Cl	inactive
Cc1ccc2cc(CN(CCO)Cc3nnnn3Cc3ccc(F)cc3)c(=O)[nH]c2c1	inactive
CCOC(=O)C(NS(=O)(=O)c1ccccc1)(C(F)(F)F)P(=O)(OCC(C)C)OCC(C)C (stereo not given)	inactive
Cc1cc2cc(CNS(=O)(=O)c3ccc4ccccc4c3)ccc2n1C	inactive
O=C(c1ccccc1)c1coc2ccc(O)c(Cl)c12	inactive
C#CCOc1ccc(Cl)cc1/C=N/O	inactive
CC(C)CNC(=O)c1ccc(COc2ccc(Cl)cc2Cl)o1	inactive
Cc1ccc(SC(c2ccc(C)cc2)C(Cn2cncn2)C(=O)c2ccccc2)cc1 (stereo not given)	inactive
Cc1cccc(NC(=S)NC(NC(=O)c2ccco2)C(Cl)(Cl)Cl)c1 (stereo not given)	inactive
CCOC(=O)C1=C(C)N=c2s/c(=C\c3ccncc3)c(=O)n2C1c1ccc2c(c1)OCO2 (stereo not given)	inactive
CCOc1ccc(S(=O)(=O)NNC(=S)Nc2ccc(Br)cc2)cc1	inactive
CCOC(=O)c1c(NC(=O)COc2ncnc3ccccc23)sc(C)c1CC	inactive
O=C1C(Nc2ccccc2)=C/C(=N/S(=O)(=O)c2cccs2)c2ccccc21	inactive
Cc1cc(C)c2cc(CN(Cc3cccnc3)C(=O)c3ccc(F)cc3)c(Cl)nc2c1	inactive
COc1ccc(C(C)=O)c2c(O)cccc12	inactive
CCN(CC)CCNC(=O)c1cn(CC)c2cc(N3CCN(C(=O)c4ccco4)CC3)c(F)cc2c1=O	inactive
CN(C)CCNC(=O)c1ccc(COCC(F)(F)F)cc1	inactive
COc1ccc(S(=O)(=O)N2CCN(C(=O)c3c(C)nn(-c4ccccc4)c3Cl)CC2)cc1	inactive
Cn1c(-c2ccc3c(c2)OCO3)cnc1NCc1cccc(Cl)c1	inactive
O=C(NCCN1CCOCC1)c1ccc2ccccc2c1	inactive
O=C(Cc1ccccc1)NCc1ccc(F)cc1	inactive

Compound	outcome
Fc1ccccc1CCNCc1cccc(Cl)c1Cl	inactive
c1coc(CNc2c3c(nc4ncnn24)CCCC3)c1	inactive
O=S(=O)(Nc1ccc2c(c1)nc1n2CCN(Cc2ccccc2)C1)c1ccc(F)cc1	inactive
CCn1c(SCC(=O)Nc2ccc3c(c2)oc2ccccc23)nnc1-c1ccc(N)cc1	inactive
CC1(C)CC(=O)C2=C(C1)N(c1ccc(F)cc1)C(N)=C(C#N)C2c1cccs1 (stereo not given)	inactive
O=C(Oc1ccc(N(Cc2cccs2)C2=NS(=O)(=O)c3ccccc32)cc1)c1ccc(Cl)cc1	inactive
O=C(NCCNc1ccc([N+](=O)[O-])cc1C(F)(F)F)c1ccccc1F	inactive
O=C(Nc1cnc2ccccc2c1)N1CCOCC1	inactive
CCOC(=O)N1CCN(S(=O)(=O)c2ccc(C(=O)NNc3nc4c(C)cc(C)cc4s3)cc2)CC1	inactive
O=C(c1ccco1)c1cn(CC(=O)N2CCCc3ccccc32)c2ccccc12	inactive
O=c1cc(O)nc(SCc2ccccc2Cl)[nH]1	inactive
Cc1cc(C(=O)N2CCN(C/C=C/c3ccccc3)CC2)no1	inactive
Cc1[nH]c2ccccc2c1C(c1ccncc1)N1CCN(c2ccc(F)cc2)CC1 (stereo not given)	inactive
Cn1cc(-c2nnnn2-c2cccc(C(F)(F)F)c2)c(C(F)(F)F)n1	inactive
COC(=O)CSc1nc(SCc2ccccc2Cl)nc2c1CCCC2	inactive
c1ccc(-c2cc(CSc3nc4ccccc4[nH]3)on2)cc1	inactive
N#Cc1nc(Cc2cccc3ccccc23)oc1NCCCN1CCOCC1	inactive
Cc1nc2cc(NC(=O)N3CCN(c4ccccn4)CC3)ccc2o1	inactive
Oc1ccc(C2NCc3ccccc3-n3cccc32)cc1Cl (stereo not given)	inactive
CC(=O)c1sc(NC(=O)COc2ccc([N+](=O)[O-])cc2)nc1C	inactive
CCn1c(SCc2ccc(F)cc2)nc2ccccc2c1=O	inactive
CCCCCc1ccc(OCCC[n+]2ccccc2)c(CCCCC)c1	inactive
O=C(CSC1CCCCC1)Nc1ccccc1Br	inactive
COc1ccc(NC(C)C(=O)Nc2ccc(C(C)(C)C)cc2)cc1Cl (stereo not given)	inactive

Compound	outcome
Cc1cccc(-n2c(O)c(C=NCc3cccnc3)c(=O)[nH]c2=O)c1C	inactive
Cc1ccc(C(C[N+](=O)[O-])c2c(C)cc3ccccn23)cc1 (stereo not given)	inactive
O=C(O)CCS(=O)(=O)c1ccc(-c2ccccc2)cc1	inactive
CNC(=O)CSc1nnc(-c2cccnc2)n1CCc1ccccc1	inactive
Cc1ccc(-c2nc3ccccc3[nH]2)cc1NC(=S)NC(=O)c1ccccc1Br	inactive
Cc1ccc(OCc2nnc(SCC(=O)Nc3ccc4c(c3)OCO4)n2C)cc1	inactive
CCOc1ccc(/C(O)=C2\C(=O)C(=O)N(CCN(C)C)C2c2cccc(OC)c2OC)cc1Cl (stereo not given)	inactive
O=C(Cc1cccs1)Nc1cccc(-c2nc3cc4ccccc4cc3[nH]2)c1	inactive
COc1ccc(Cl)cc1-c1nc(SCC(N)=O)n[nH]1	inactive
O=C(OCC#CCSc1nnc(-c2cccc3ccccc23)o1)c1ccco1	inactive
COc1ccc(Nc2nc(-c3c[nH]c4ccccc34)cs2)cc1	inactive
CCc1ccccc1NC(=O)c1nnn(CC(=O)Nc2cccc(C)c2C)c1N	inactive
CCc1ccc2[nH]c(=O)c(CN(Cc3ccccc3)C(=O)Nc3ccccc3OC)cc2c1	inactive
COc1ccccc1N1CCN(C(=O)c2cccc3c(=O)c(C)c(-c4ccccc4)oc23)CC1	inactive
COc1ccccc1NC(=S)NC(=O)C(C)(C)C	inactive
COC(=O)c1ccc(C)c(NC(=O)CN(c2cc(OC)ccc2OC)S(C)(=O)=O)c1	inactive
N#CC1(C#N)COC23CCCCC2C1(C#N)C(=N)O3 (stereo not given)	inactive
COc1ccc(OC)c(-c2cc(C(=O)Nc3c(C)nn(Cc4ccccc4)c3C)no2)c1	inactive
Cc1nc2ccccc2n1CC(=O)NCc1ccccc1	inactive
CCN1CCN(C(=O)c2ccc3c(=O)n(Cc4ccccc4OC)c(=S)[nH]c3c2)CC1	inactive
CC(C)Cc1nc2ccc(N)cc2[nH]1	inactive
Cc1[nH]c2ccccc2c1C(=O)COC(=O)c1ccc([N+](=O)[O-])s1	inactive
